Measurements taken from publication PMC5540273 (PLoS ONE, 2017).

Legend:
Conditions in all cases: concentration: 1 μM, replicates: in singlicate; n = 1
[1] = test system: SRMS
[2] = test system: SRPK1
[3] = test system: SRPK2
[4] = test system: SRPK3
[5] = test system: STK16
[6] = test system: STK33
[7] = test system: STK35
[8] = test system: STK36
[9] = test system: STK39
[10] = test system: SYK
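Further: KINOMEscan kinase panel screen.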

Row | Compound | %Inh [1] | %Inh [2] | %Inh [3] | %Inh [4] | %Inh [5] | %Inh [6] | %Inh [7] | %Inh [8] | %Inh [9] | %Inh [10]
1 | Nc1nc(-c2ccc3c(N)n[nH]c3c2)cc(N2CCC[C@@H](C(=O)Nc3ccccc3)C2)n1.O=C(O)C(F)(F)F.O=C(O)C(F)(F)F [GSK2288359] | 0% | 34% | 0% | 25% | 18% | 0% | 0% | 0% | 1% | 0%
2 | Nc1nc(-c2cccnc2)c(-c2ccnc3ccccc23)s1 [GW684083] | 0% | 3% | 4% | 18% | 17% | 14% | 0% | 0% | 0% | 34%
3 | Nc1n[nH]c2nnc(-c3ccccc3)cc12 [SB-517389] | 0% | 20% | 0% | 1% | 0% | 0% | 0% | 0% | 13% | 5%
4 | CC(C)N1CCC(n2cnc(-c3ccc(F)cc3)c2-c2ccnc(N)n2)CC1 [SB-223132] | 0% | 0% | 45% | 6% | 0% | 0% | 0% | 26% | 0% | 19%
5 | CSc1ccc(NC2=C(c3ccccc3Cl)C(=O)NC2=O)cc1 [SB-342411] | 0% | 7% | 0% | 5% | 14% | 0% | 5% | 48% | 19% | 23%
6 | CSc1nn2c(=O)cc(N3CCOCC3)nc2n1Cc1cccc(Cl)c1Cl [GSK2347225] | 0% | 13% | 0% | 0% | 14% | 3% | 65% | 28% | 0% | 30%
7 | CC(C)(C)c1ccc(-n2cnc3c(N)ncnc32)cc1 [SKF-97263] | 14% | 29% | 0% | 31% | 0% | 0% | 11% | 11% | 0% | 0%
8 | OCCOCCn1ccc2ncnc(Nc3ccc(Oc4cccc(Cl)c4)c(Cl)c3)c21 | 0% | 0% | 0% | 0% | 0% | 0% | 0% | 0% | 0% | 26%
9 | CC(C)(C)OC(=O)NC1CCCN(c2cc(-c3ccc4c(N)n[nH]c4c3)nc(N)n2)C1 (stereo not shown) [GSK2286096] | 0% | 15% | 0% | 0% | 19% | 53% | 0% | 0% | 0% | 0%
10 | Fc1ccc(Nc2nccc(-c3c(-c4ccc(Cl)cc4)nn4ncccc34)n2)cc1F [GW829058] | 22% | 0% | 0% | 6% | 23% | 1% | 0% | 8% | 22% | 7%
11 | Cn1ccc2ncnc(Nc3ccc(Oc4cccc(Cl)c4)c(Cl)c3)c21 | 0% | 20% | 0% | 0% | 0% | 26% | 0% | 6% | 0% | 4%
12 | Cl.Fc1ccccc1COc1ccc(Nc2ncnc3ccc(-c4nnc(C(F)(F)F)o4)cc23)cc1Cl [GW424170] | 0% | 0% | 3% | 0% | 0% | 0% | 0% | 0% | 0% | 0%
13 | FC(F)(F)c1ccc(-c2nn3ncccc3c2-c2ccnc(Nc3cccc(C(F)(F)F)c3)n2)cc1 [GW828205] | 30% | 0% | 36% | 8% | 14% | 5% | 0% | 0% | 0% | 20%
14 | Cc1ccc(O)cc1Nc1cc(C(F)(F)F)nc2ccc(-c3ccncc3)cc12 [GW630823] | 0% | 7% | 0% | 0% | 28% | 24% | 0% | 0% | 0% | 8%
15 | Cl.c1ccc(Cn2ncc3cc(Nc4ncnc5ccccc45)ccc32)cc1 [GW273749] | 0% | 16% | 0% | 0% | 40% | 0% | 0% | 0% | 0% | 18%
16 | CN1CCC(n2cnc(-c3ccc(F)cc3)c2-c2ccnc(NC3CCNCC3)n2)CC1 [SB-229482] | 28% | 0% | 27% | 16% | 12% | 0% | 0% | 24% | 47% | 0%
17 | Cn1ccc2ncnc(Oc3ccc(NC(=O)Nc4cccnc4)c(Cl)c3)c21 | 0% | 12% | 0% | 0% | 3% | 0% | 6% | 13% | 0% | 0%
18 | CN1c2ccc(-c3ccc(C(=O)NCCO)cc3)cc2-c2[nH]ncc2S1(=O)=O | 0% | 12% | 5% | 1% | 2% | 9% | 26% | 30% | 13% | 41%
19 | COc1ccc(Nc2nccc(N3CCC(NC(=O)c4cccc(NC(C)=O)c4)C3)n2)cc1 (stereo not shown) [GSK1379732] | 9% | 18% | 61% | 0% | 11% | 2% | 0% | 0% | 15% | 18%
20 | NC(=O)c1sc(-n2cnc3ccccc32)cc1OCc1ccccc1F [GSK1024306] | 0% | 50% | 0% | 16% | 0% | 0% | 0% | 0% | 4% | 7%
21 | COc1ccc(-c2oc3ncnc(N)c3c2-c2ccc(OC)cc2)cc1 [SB-589132] | 6% | 30% | 53% | 0% | 57% | 0% | 0% | 0% | 24% | 20%

Row | Compound | %Inh [1] | %Inh [2] | %Inh [3] | %Inh [4] | %Inh [5] | %Inh [6] | %Inh [7] | %Inh [8] | %Inh [9] | %Inh [10]
22 | N#Cc1ccc(Oc2ccc(Nc3ncnc4cc[nH]c34)cc2Cl)cc1 | 0% | 0% | 0% | 0% | 36% | 27% | 27% | 10% | 15% | 13%
23 | C[C@@H]1CCN(C(=O)CO)C[C@@H]1N(C)c1ncnc2[nH]ccc12 | 0% | 24% | 0% | 0% | 0% | 2% | 4% | 0% | 0% | 3%
24 | CS(=O)(=O)CCNCc1nc(-c2ccc3ncnc(Nc4ccc(OCc5cccc(F)c5)c(Cl)c4)c3c2)cs1.Cl [GW583340] | 0% | 2% | 0% | 0% | 8% | 0% | 0% | 0% | 1% | 18%
25 | O=C(NCCCN1CCCC1=O)c1cnc(NCc2cc(Cl)ccc2Cl)nc1NC1CCNCC1 | 0% | 21% | 0% | 4% | 0% | 0% | 0% | 0% | 0% | 8%
26 | Oc1ccc2ncnc(Nc3ccc(OCc4ccccc4)cc3)c2c1 [GI262866] | 0% | 32% | 0% | 15% | 3% | 8% | 7% | 0% | 0% | 14%
27 | Cl.Cl.c1ccc(-c2cc3ccncc3cc2OC2CCNCC2)cc1 [GSK1122999] | 0% | 3% | 0% | 0% | 0% | 100% | 0% | 88% | 0% | 19%
28 | Fc1ccc(-c2ncn(CCCNCc3ccccc3)c2-c2ccncc2)cc1 | 0% | 31% | 4% | 23% | 0% | 0% | 0% | 20% | 0% | 23%
29 | COc1cc2ncnc(Nc3ccc(OCc4ccccc4Br)c(Cl)c3)c2cc1OC.Cl [GI261590] | 0% | 0% | 32% | 5% | 6% | 0% | 18% | 0% | 7% | 33%
30 | COc1ccc(NC(=O)Nc2ccc(C)c(-c3ccc(C(=O)Nc4ccncc4)cc3)c2)cc1 [GSK1398475] | 0% | 0% | 0% | 0% | 0% | 0% | 0% | 0% | 0% | 0%
31 | Cl.c1ccc(Cn2ccc3cc(Nc4ncnc5ccccc45)ccc32)cc1 [GW275568] | 15% | 11% | 0% | 0% | 19% | 0% | 0% | 20% | 18% | 26%
32 | CCCc1ccc(S(=O)(=O)NC2CCN(c3ccnc(Nc4ccc(OC)cc4)n3)C2)cc1 (stereo not shown) [GSK1379737] | 0% | 28% | 28% | 0% | 1% | 0% | 0% | 15% | 17% | 18%
33 | CNc1nccc(-c2c(-c3ccc(F)cc3)ncn2CCCN2CCOCC2)n1 [SB-222516] | 0% | 19% | 0% | 0% | 0% | 21% | 0% | 0% | 8% | 0%
34 | Clc1cccc(-c2nc(Nc3ccncc3)c3ccccc3n2)c1 [GW873004] | 2% | – | 43% | 0% | 0% | 26% | 0% | 3% | 0% | 33%
35 | Cn1cc(-c2ccc3c(c2)CCN3C(=O)Cc2cccc(C(F)(F)F)c2)c2c(N)ncnc21 [GSK2606414] | 0% | 24% | 0% | 100% | 11% | 0% | 0% | 0% | 1% | 0%
36 | Cc1ccc(NC(=O)c2cccc(C#N)c2)cc1-c1ccc(C(=O)Nc2ccncc2)cc1 [GSK1398463] | 0% | 11% | 0% | 12% | 0% | 0% | 5% | 0% | 16% | 0%
37 | Cc1ccc(C)c(NC(=O)NCCNc2ccnc(Nc3ccc(F)cc3)n2)c1 [GSK1379878] | 0% | 0% | 0% | 0% | 100% | 0% | 0% | 0% | 0% | 17%
38 | Clc1ccc(-c2cc(-c3c[nH]nc3-c3ccccn3)ccn2)cc1 [GW681251] | 0% | 0% | 0% | 0% | 19% | 0% | 0% | 0% | 1% | 22%
39 | Fc1cccc(COc2ccc(Nc3ncnc4nn5ccccc5c34)cc2Cl)c1 [GW689066] | 0% | 2% | 30% | 8% | 12% | 0% | 0% | 0% | 0% | 26%
40 | CCc1nc(-c2cccc(C)c2)c(-c2ccnc(NC(=O)c3ccccc3)c2)s1 | 0% | 0% | 0% | 0% | 6% | 12% | 0% | – | 0% | 0%
41 | FC(F)(F)c1ccc(-c2cc(-c3c[nH]nc3-c3ccccn3)ccn2)cc1 [GW599550] | 0% | 24% | 13% | 2% | 10% | 0% | 0% | 0% | 0% | 44%
42 | COC(=O)c1c(-c2ccccc2)c2cc(Cl)ccc2c(=O)n1Cc1ccc(S(C)(=O)=O)cc1 | 0% | 10% | 6% | 0% | 0% | 0% | 15% | 15% | 0% | 3%
